These results are taken from the supplement of paper PMC9492666.

Where a name gives a salt, the structure may show the parent alone.

One assay concerns HCC1937. Briefly: relative cell viability, compound + RSL3, vs DMSO (fraction of DMSO control); higher = less growth inhibition. The note with it: 72 h.
The subject of a further assay is MDA-MB-231. Described as above. Conditions: 72 h.
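Note: breast cancer cell viability read out with the CCK-8 kit after co-treatment of each compound with the ferroptosis inducer RSL3.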

For the compound `COC(=O)/C=C/c1cccc(N(Cc2ccc(-c3ccc(N(C)C)cc3)cc2)C(=O)C2CCCCC2)c1` [Fexaramine] + COC(=O)c1ccc([C@H]2c3[nH]c4ccccc4c3C[C@H](C(=O)OC)N2C(=O)CCl)cc1 [RSL3], the relative cell viability with HCC1937 came out at 0.316; in the assay with MDA-MB-231 it was 0.601.
For the compound `O=C(ON1C(=O)CCC1=O)N1CCN(C(c2ccc(Cl)cc2)c2ccc(Cl)cc2)CC1` [Cravatt Reagent] + COC(=O)c1ccc([C@H]2c3[nH]c4ccccc4c3C[C@H](C(=O)OC)N2C(=O)CCl)cc1 [RSL3], the relative cell viability with HCC1937 came to 0.55; in the assay on MDA-MB-231, 0.716.
As to `CC[C@H]1[C@@H](O)[C@@H]2[C@H](CC[C@]3(C)[C@@H]([C@H](C)CCC(=O)O)CC[C@@H]23)[C@@]2(C)CC[C@@H](O)C[C@@H]12` [Obeticholic Acid] + COC(=O)c1ccc([C@H]2c3[nH]c4ccccc4c3C[C@H](C(=O)OC)N2C(=O)CCl)cc1 [RSL3], the relative cell viability with HCC1937 is 0.513; in the assay with MDA-MB-231 it was 0.543.
`c1ccc([C@H]2CN3CCSC3=N2)cc1` [Levamisole hydrochloride] + COC(=O)c1ccc([C@H]2c3[nH]c4ccccc4c3C[C@H](C(=O)OC)N2C(=O)CCl)cc1 [RSL3]: the relative cell viability in the assay with HCC1937 amounted to 0.704; in the assay on MDA-MB-231 it was 0.53.
On to `O=C(O)C(O)Cc1ccc(O)c(O)c1` (configuration not stated) [Sodium Danshensu] + COC(=O)c1ccc([C@H]2c3[nH]c4ccccc4c3C[C@H](C(=O)OC)N2C(=O)CCl)cc1 [RSL3], for which the values for the relative cell viability in the assay on HCC1937 and in the assay with MDA-MB-231 were 0.631 and 0.545, respectively.
As for `COc1ccc([C@@H]2OC[C@H]3[C@@H]2CO[C@@H]3c2ccc(O[C@@H]3O[C@H](CO)[C@@H](O)[C@H](O)[C@H]3O)c(OC)c2)cc1OC` [Forsythin] + COC(=O)c1ccc([C@H]2c3[nH]c4ccccc4c3C[C@H](C(=O)OC)N2C(=O)CCl)cc1 [RSL3], the values for the relative cell viability in the assay with HCC1937 and in the assay with MDA-MB-231 were 0.731 and 0.664, respectively.
As to `CCNC1(C(N)=O)CCN(c2ncnc3c2nc(-c2ccccc2Cl)n3-c2ccc(Cl)cc2)CC1` [Otenabant] + COC(=O)c1ccc([C@H]2c3[nH]c4ccccc4c3C[C@H](C(=O)OC)N2C(=O)CCl)cc1 [RSL3], the relative cell viability in the assay on HCC1937 is 0.659; with MDA-MB-231, 0.39.
Take `COc1cccc(CNc2ccc(S(=O)(=O)Nc3nc4ccccc4s3)cc2)c1O` + COC(=O)c1ccc([C@H]2c3[nH]c4ccccc4c3C[C@H](C(=O)OC)N2C(=O)CCl)cc1 [RSL3]: the results for the relative cell viability in the assay on HCC1937 and in the assay on MDA-MB-231 were 0.583 and 0.657, respectively.
Taken in the same sequence, the figures for `NC(N)=NN=Cc1cccc(Cl)c1Cl` [Raphin1] + COC(=O)c1ccc([C@H]2c3[nH]c4ccccc4c3C[C@H](C(=O)OC)N2C(=O)CCl)cc1 [RSL3] were 0.289 and 0.626.
Regarding `COc1cc(O)c2c(c1)O[C@H](c1ccc(O)cc1)CC2=O` [Sakuranetin] + COC(=O)c1ccc([C@H]2c3[nH]c4ccccc4c3C[C@H](C(=O)OC)N2C(=O)CCl)cc1 [RSL3], the relative cell viability with HCC1937 worked out at 0.362; in the assay on MDA-MB-231 it was 0.645.
For the compound `O=C(O)c1cc2c(Cl)c(N3CCN(S(=O)(=O)c4c(Cl)cccc4Cl)CC3)ccc2o1` [Vonafexor] + COC(=O)c1ccc([C@H]2c3[nH]c4ccccc4c3C[C@H](C(=O)OC)N2C(=O)CCl)cc1 [RSL3], the relative cell viability in the assay with HCC1937 stood at 0.514; in the assay on MDA-MB-231 it was 0.745.
The corresponding values for `O=C(O)c1cccnc1Nc1cccc(C(F)(F)F)c1` [Niflumic acid] + COC(=O)c1ccc([C@H]2c3[nH]c4ccccc4c3C[C@H](C(=O)OC)N2C(=O)CCl)cc1 [RSL3] are 0.734 and 0.53.
The corresponding values for `O=P(O)(O)OC(CO)CO` [β-Glycerol phosphate disodium salt pentahydrate] + COC(=O)c1ccc([C@H]2c3[nH]c4ccccc4c3C[C@H](C(=O)OC)N2C(=O)CCl)cc1 [RSL3] are 0.343 and 0.56.
The corresponding values for `COCCNC(=O)Nc1ccc2nc(-c3cccs3)c(-c3cccs3)nc2c1` [Ac-CoA Synthase Inhibitor1] + COC(=O)c1ccc([C@H]2c3[nH]c4ccccc4c3C[C@H](C(=O)OC)N2C(=O)CCl)cc1 [RSL3] are 0.594 and 0.566.
Consider `CCOC(=O)C(C)(C)Oc1ccc(Cl)cc1` [Clofibrate] + COC(=O)c1ccc([C@H]2c3[nH]c4ccccc4c3C[C@H](C(=O)OC)N2C(=O)CCl)cc1 [RSL3], for which the relative cell viability in the assay on HCC1937 came to 0.728; in the assay with MDA-MB-231, 0.619.
`CCCCCCCCCCC[C@@H](C[C@@H]1OC(=O)[C@H]1CCCCCC)OC(=O)[C@H](CC(C)C)NC=O` [Orlistat] + COC(=O)c1ccc([C@H]2c3[nH]c4ccccc4c3C[C@H](C(=O)OC)N2C(=O)CCl)cc1 [RSL3]: the relative cell viability came to 0.572 in the assay with HCC1937 and 0.167 with MDA-MB-231.
